Source: PubChem
DT40 TDP1 no CPT: qHTS for Inhibitors of human tyrosyl-DNA phosphodiesterase 1 (TDP1): qHTS in cells in absence of CPT; DT40 Tdp1-/- hTDP1 cells, no CPT, ATP luminescence, 48 h; Potency, µM (highest dose often 46.2 µM), hits mostly inhibitors; hit rate 15% among 420,000; also: nearly all actives have a fitted effect of over 55% in size
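Chicken DT40 Tdp1-/- cells complemented with human TDP1, screened without camptothecin (DMSO vehicle only), 400 cells/well. Compounds pin-transferred, cells incubated at 37 °C for at least 48 hr. Growth read as ATP-dependent luminescence (CellTiter-Glo, 30 min at RT).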
TDP1 cell CPT: qHTS for Inhibitors of human tyrosyl-DNA phosphodiesterase 1 (TDP1): qHTS in cells in presence of CPT; chicken DT40 Tdp1-/-;hTDP1 cells + 20 nM CPT, ATP luminescence, 48 h; Potency, µM (series often up to 46.2 µM), most hits filed as inhibitors; hit rate 12% among 420,000; AID 686979, 2013; also: nearly all actives have a fitted effect of over 55% in size
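Chicken DT40 Tdp1-/- cells complemented with human TDP1, 400 cells/well, exposed to compounds plus 20 nM camptothecin for at least 48 h at 37 C; viability read as ATP content by CellTiter-Glo luminescence.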
12-LOX inh: Primary qHTS assay for inhibitors of human arachidonate 12S-lipoxygenase (ALOX12): Round 2 | hit rate 1.1% among 580,000 | AID 1671190, 2021 | Potency, µM (titrated, usually from 108 µM), actives largely listed as inhibitors | purified 12hLO, xylenol orange hydroperoxide absorbance | Polyunsaturated fatty acid lipoxygenase ALOX12 (Homo sapiens), P18054
Target sequence (P18054 whole entry, looked up): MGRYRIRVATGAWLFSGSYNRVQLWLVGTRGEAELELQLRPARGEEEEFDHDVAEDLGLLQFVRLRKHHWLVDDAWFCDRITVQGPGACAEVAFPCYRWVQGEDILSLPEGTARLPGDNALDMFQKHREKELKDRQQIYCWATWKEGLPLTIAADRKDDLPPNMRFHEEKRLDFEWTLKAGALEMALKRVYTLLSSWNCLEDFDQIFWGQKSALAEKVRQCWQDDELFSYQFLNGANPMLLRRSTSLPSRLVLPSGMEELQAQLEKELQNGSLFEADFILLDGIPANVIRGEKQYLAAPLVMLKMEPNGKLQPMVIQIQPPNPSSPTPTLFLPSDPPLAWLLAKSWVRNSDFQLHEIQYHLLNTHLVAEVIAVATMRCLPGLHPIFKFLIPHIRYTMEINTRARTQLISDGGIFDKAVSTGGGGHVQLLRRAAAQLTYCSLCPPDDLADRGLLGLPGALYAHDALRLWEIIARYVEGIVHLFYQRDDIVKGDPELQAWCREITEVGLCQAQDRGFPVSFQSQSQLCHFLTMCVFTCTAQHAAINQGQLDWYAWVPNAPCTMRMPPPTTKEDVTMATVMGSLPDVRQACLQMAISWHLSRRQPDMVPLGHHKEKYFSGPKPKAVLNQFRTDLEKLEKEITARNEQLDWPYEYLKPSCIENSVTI
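Hydroperoxide product was detected by ferrous iron/xylenol orange as the 573 to 405 nm absorbance ratio. Arachidonic acid at 40 uM (final) was turned over for 30 min at room temperature by 150 nM human 12hLO, pH 7.0 Hepes buffer, after 15 min compound preincubation.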
IL1B secr inh: qHTS for Inhibitors of Inflammasome Signaling: IL-1-beta AlphaLISA Primary Screen; hit rate 4.7% among 360,000; activity change, % at 57.5 µM; AID 743279, 2014; THP-1 LPS/ATP IL-1B secretion, AlphaLISA, 16 h; active compounds read low; in the data active = activity change below about -50%; inconclusive = mostly about -30% to -49%
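Secreted IL-1B measured by AlphaLISA bead assay after 16 h compound exposure of THP-1 cells; compounds (final up to 57.5 uM) added 1 h before LPS (250 ng/mL) and ATP (1.25 mM) stimulation; lower signal means less secretion.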
HT1080 IDH1KD tx: qHTS for induction of synthetic lethality in tumor cells producing 2HG: qHTS for the HT-1080-IDH1KD cell line | HT-1080 IDH1 knockdown viability, ATP luminescence, 48 h | Potency, µM (top dose mostly 46.1 µM), most hits filed as cytotoxic | hit rate 2% among 360,000 | AID 686971, 2013
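Assay cells: HT-1080 with IDH1 knockdown, 750 per well, RPMI/5% FBS. Exposure: 48 h at 37 °C following 2 h pre-incubation. Read: CellTiter-Glo luminescence; fitted concentration-response, curve class assigned.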
HT1080NT lethal: qHTS for induction of synthetic lethality in tumor cells producing 2HG: qHTS for the HT-1080-NT fibrosarcoma cell line; AID 686970, 2013; hit rate 1.6% among 360,000; HT-1080-NT fibrosarcoma viability, CellTiter-Glo ATP luminescence, 48 h; Potency, µM (top dose mostly 46.1 µM), hits mostly cytotoxic;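 also: NT is the 2HG producing partner of a matched IDH1 knockdown line; nearly all actives have a fitted effect of over 55% in size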
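Luminescent CellTiter-Glo readout after 48 hours of compound exposure at 37 degrees C defined viability of HT-1080-NT cells. Activity was normalized to DMSO wells and cell-free media wells; concentration-response curves were fitted and assigned curve classes.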
Numbers stand for hits; – = inactive; ? = inconclusive; · = no result given. Only a selection was taken, and hits are over-represented in it overall. Unless noted, calls follow the shape of the dose curve; as a rule, active = well fitted curve in the direction sought with a large enough effect; inconclusive = small, poorly fitted or top-dose-only effect, or another doubt; inactive = no such curve, though single readings can be large; an effect the other way counts as inactive or inconclusive.

SMILES | DT40 TDP1 no CPT | TDP1 cell CPT | 12-LOX inh | IL1B secr inh | HT1080 IDH1KD tx | HT1080NT lethal
CC1=CC(O)C(O)C2(C)C1CC1OC(=O)C(O)C3C(C)C(O)C4(O)OCC13C42 (configuration not stated) | – | – | – | – | ? | –
Nc1c(C(=O)NCCc2ccccc2)c2nc3ccccc3nc2n1CCN1CCOCC1 | 16.4µM | 20.6µM | – | -86.2 | ? | 17.8µM
O=C(c1ccc2c3c(cccc13)CC2)C1CCCN(CC2CC2)C1 (configuration not stated) | 23µM | 18µM | – | -117 | 16µM | ?
COc1ccc(C(c2nnnn2-c2c(C)cccc2C)N2CCC3(CC2)C(=O)NCN3c2ccccc2)cc1 (configuration not stated) | 20.6µM | 14.6µM | – | -64.5 | ? | 23.1µM
O=C(c1ccccc1)N1C[C@@H]2C[C@H](C1)c1ccc(-c3cccc(C(F)(F)F)c3)c(=O)n1C2 | · | · | – | · | · | ·
CCOc1ccccc1N=C1SCCCN1C | – | – | 7.08µM | – | – | –
O=C(CN1CC=C(c2ccccc2)CC1)NC(=O)NC1CCCCC1 | ? | – | – | – | – | –
Cc1cc(OCC(=O)OC(C)(C)C)c2c3c(c(=O)oc2c1)CCC3 | – | – | – | – | – | –
COc1ccc2c(c1)[C@@]13CCCCC1[C@@H](C2)N(C)CC3 (some centres not stated) | 16µM | – | · | · | · | ·
Cc1ccc(CN2CCSc3ccc(C(=O)N4CCC5(CC4)OCCO5)cc32)cc1 | ? | ? | – | ? | – | –
N[C@H](C(=O)O)[C@@H]1CC(Cl)=NO1 | 2.11µM | 1.68µM | · | · | · | ·
CC(C)(C)CC(C)(C)c1ccc(O)cc1 | 22µM | 14µM | ? | · | · | ·
CCCn1cc(S(=O)(=O)c2ccc(OC)cc2)c(=O)c2cc(F)c(N3CCCCCC3)cc21 | 23µM | ? | – | · | · | ·
Ic1ccccc1CN[C@@H]1C2CCN(CC2)[C@@H]1C(c1ccccc1)c1ccccc1 | 6.51µM | 11.6µM | ? | -50.3 | 20.6µM | 18.4µM
O=C(c1ccc2c(c1)N(Cc1ccc(F)cc1)C(=O)c1ccccc1S2)N1CCC2(CC1)OCCO2 | 16µM | 16µM | ? | · | · | ·
COc1ccc(CCNC(=O)c2c(N)n(CCN3CCOCC3)c3nc4ccccc4nc23)cc1 | 18.4µM | 20.6µM | – | ? | – | –
O=C(OCc1c(-c2ccccc2)ncc2ccccc12)c1ccc(C(F)(F)F)cc1 | 5.8µM | ? | – | – | – | –
O=c1[nH]c2ccccc2n1C1CCN(C(c2ccccc2)c2nnnn2-c2ccc3c(c2)OCCO3)CC1 (configuration not stated) | 18µM | 18µM | – | – | ? | ?
c1nc2nc3c(c(N4CCNCC4)n2n1)CCCC3 | – | – | · | – | – | –
CCCCC[C@H]1CCCCC[C@@H](O)C[C@@H](O)[C@@H](O)/C=C/C(=O)O1 | 9.2µM | 10µM | – | – | – | –
Cc1ccc(-c2nc3ccccc3c(=O)n2-c2ncccc2C)cc1 | ? | – | – | – | – | –
O=c1[nH]c2ccccc2n1C1CCN(C(c2nnnn2-c2ccc3c(c2)OCCO3)C2CC2)CC1 (configuration not stated) | 7.3µM | 13µM | ? | – | ? | ?
Cc1ccc(C(C)C)cc1OCC(=O)N1CCN(Cc2nc(N)c3ccccc3n2)CC1 | · | · | – | · | · | ·
CN(C)C(Cc1ccccc1)C(=O)c1ccc(-c2ccccc2)cc1 (configuration not stated) | ? | ? | – | – | – | –
O=C(c1ccc2c3c(cccc13)CC2)C1CCCN(Cc2ncc[nH]2)C1 (configuration not stated) | ? | ? | – | ? | ? | ?
SMILES | DT40 TDP1 no CPT | TDP1 cell CPT | 12-LOX inh | IL1B secr inh | HT1080 IDH1KD tx | HT1080NT lethal
C#C[C@H]1CN2CC[C@H]1C[C@@H]2CNC(=O)CCCC(=O)O | · | · | – | · | · | ·
CCc1cnc(N2CCC3(CC2)C(=O)Nc2cc(OC4CCCC4)c(OC)cc23)nc1 | · | · | – | · | · | ·
C#CCN(C)C[C@H]1CN2CC[C@H]1C[C@@H]2CNC(=O)NC(C)C | · | · | – | · | · | ·
CCC(c1nnnn1C1CCCCC1)N1CCC2(CC1)C(=O)NCN2c1ccccc1 (configuration not stated) | ? | ? | – | – | – | –
O=C1NCN(c2ccccc2)C12CCN(C(c1cccc3ccccc13)c1nnnn1Cc1ccccc1)CC2 (configuration not stated) | 23µM | 18µM | – | ? | ? | ?
COc1ccccc1-n1c(-c2ccccc2Br)nc2ccccc2c1=O | 18µM | 23µM | – | – | – | –
C#CCNC1CCCCC1 | · | · | – | · | · | ·
O=C1NCN(c2ccccc2)C12CCN(C(c1cccc3ccccc13)c1nnnn1-c1ccc3c(c1)OCCO3)CC2 (configuration not stated) | ? | ? | – | ? | – | –
O=C(O)CCC(=O)N1C[C@@H]2C[C@H](C1)c1ccc(-c3ccc(Cl)cc3)c(=O)n1C2 | · | · | – | · | · | ·
COCCNC(=O)c1c(NC(=O)c2ccco2)n(Cc2ccccc2)c2nc3ccccc3nc12 | 20.6µM | ? | ? | – | – | –
CCCCn1nnnc1C(CC)N1CCC2(CC1)C(=O)NCN2c1ccccc1 (configuration not stated) | ? | ? | ? | – | – | –
Cc1ccc(NC(=O)N2CCN(c3cc(-c4noc(C)n4)ccc3C)CC2)c(F)c1 | 16.4µM | ? | – | · | · | ·
COc1cc2c(cc1OCC1CC1)NC(=O)C21CCN(C(=O)c2cccc(C#N)c2)CC1 | · | · | – | · | · | ·
Cn1c(=O)c2[nH]c(N3CCNCC3)nc2n(C)c1=O | · | · | – | · | · | ·
CCOc1cccc(CC(=O)NCc2ccc3c(c2)CCN3C(=O)c2cccc(C)c2)c1OCC | 21µM | 21µM | – | · | · | ·
CCCCCCCCCCCCCCCCCC[N+](C)(C)CCC[Si](OC)(OC)OC | 12µM | 24µM | · | · | · | ·
CCN1CCN(C(=O)Cc2cccn2-c2ccc(F)cc2)CC1 | · | · | – | · | · | ·
Cc1c(NS(=O)(=O)c2ccccc2)ccc([N+](=O)[O-])c1Cl | 16µM | ? | – | – | ? | 2.9µM
CCOc1ccc(CN2C(=O)c3ccccc3Sc3ccc(C(=O)N4CCC5(CC4)OCCO5)cc32)cc1 | ? | 18µM | – | · | · | ·
